Results on 41 targets are retold here after the supplement of paper PMC12067093, “Discovery and optimisation of a covalent ligand for TRIM25 and its application to targeted protein ubiquitination” (Chemical Science, 2025).

The full data set covers some 21,000 targets. This sample favours those with the largest changes.

Compound in this experiment: CC1Cc2ccccc2N1C(=O)C1CCCN(C1)C(=O)CCl (mixture of isomers) [TRIM25 ligand 11 (diastereomer mixture)]
The experiment is described as follows: probe-labelled cysteine peptide fold change vs DMSO (competition) (log2 fold change); higher = less target engagement (more negative = stronger competition). The conditions noted are these: THP-1, incubation time: 4 h.
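Note: competitive chemoproteomic profiling in live THP-1 cells with an iodoacetamide desthiobiotin (IA-DTB) probe, comparing probe-labelled peptide intensities in compound-treated cells against DMSO-treated controls.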

Chain of UniProt O95391 (O95391 whole entry, looked up): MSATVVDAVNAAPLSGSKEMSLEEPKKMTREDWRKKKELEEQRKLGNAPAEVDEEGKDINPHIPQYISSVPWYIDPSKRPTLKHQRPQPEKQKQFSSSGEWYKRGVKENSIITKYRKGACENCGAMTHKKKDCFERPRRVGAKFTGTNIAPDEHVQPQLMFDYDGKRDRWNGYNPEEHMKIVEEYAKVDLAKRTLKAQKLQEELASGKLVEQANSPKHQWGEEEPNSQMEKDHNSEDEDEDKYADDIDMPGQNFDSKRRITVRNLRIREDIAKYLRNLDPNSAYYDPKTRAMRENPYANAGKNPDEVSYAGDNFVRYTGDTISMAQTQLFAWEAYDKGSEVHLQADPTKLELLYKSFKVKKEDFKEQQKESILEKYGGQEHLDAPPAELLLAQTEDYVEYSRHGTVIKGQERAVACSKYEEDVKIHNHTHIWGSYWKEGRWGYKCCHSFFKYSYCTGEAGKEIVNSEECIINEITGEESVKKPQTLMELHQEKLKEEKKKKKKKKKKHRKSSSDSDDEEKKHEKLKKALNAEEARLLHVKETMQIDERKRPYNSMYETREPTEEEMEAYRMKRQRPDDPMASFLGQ
Chain of UniProt Q8IY92 (Q8IY92 whole entry, looked up): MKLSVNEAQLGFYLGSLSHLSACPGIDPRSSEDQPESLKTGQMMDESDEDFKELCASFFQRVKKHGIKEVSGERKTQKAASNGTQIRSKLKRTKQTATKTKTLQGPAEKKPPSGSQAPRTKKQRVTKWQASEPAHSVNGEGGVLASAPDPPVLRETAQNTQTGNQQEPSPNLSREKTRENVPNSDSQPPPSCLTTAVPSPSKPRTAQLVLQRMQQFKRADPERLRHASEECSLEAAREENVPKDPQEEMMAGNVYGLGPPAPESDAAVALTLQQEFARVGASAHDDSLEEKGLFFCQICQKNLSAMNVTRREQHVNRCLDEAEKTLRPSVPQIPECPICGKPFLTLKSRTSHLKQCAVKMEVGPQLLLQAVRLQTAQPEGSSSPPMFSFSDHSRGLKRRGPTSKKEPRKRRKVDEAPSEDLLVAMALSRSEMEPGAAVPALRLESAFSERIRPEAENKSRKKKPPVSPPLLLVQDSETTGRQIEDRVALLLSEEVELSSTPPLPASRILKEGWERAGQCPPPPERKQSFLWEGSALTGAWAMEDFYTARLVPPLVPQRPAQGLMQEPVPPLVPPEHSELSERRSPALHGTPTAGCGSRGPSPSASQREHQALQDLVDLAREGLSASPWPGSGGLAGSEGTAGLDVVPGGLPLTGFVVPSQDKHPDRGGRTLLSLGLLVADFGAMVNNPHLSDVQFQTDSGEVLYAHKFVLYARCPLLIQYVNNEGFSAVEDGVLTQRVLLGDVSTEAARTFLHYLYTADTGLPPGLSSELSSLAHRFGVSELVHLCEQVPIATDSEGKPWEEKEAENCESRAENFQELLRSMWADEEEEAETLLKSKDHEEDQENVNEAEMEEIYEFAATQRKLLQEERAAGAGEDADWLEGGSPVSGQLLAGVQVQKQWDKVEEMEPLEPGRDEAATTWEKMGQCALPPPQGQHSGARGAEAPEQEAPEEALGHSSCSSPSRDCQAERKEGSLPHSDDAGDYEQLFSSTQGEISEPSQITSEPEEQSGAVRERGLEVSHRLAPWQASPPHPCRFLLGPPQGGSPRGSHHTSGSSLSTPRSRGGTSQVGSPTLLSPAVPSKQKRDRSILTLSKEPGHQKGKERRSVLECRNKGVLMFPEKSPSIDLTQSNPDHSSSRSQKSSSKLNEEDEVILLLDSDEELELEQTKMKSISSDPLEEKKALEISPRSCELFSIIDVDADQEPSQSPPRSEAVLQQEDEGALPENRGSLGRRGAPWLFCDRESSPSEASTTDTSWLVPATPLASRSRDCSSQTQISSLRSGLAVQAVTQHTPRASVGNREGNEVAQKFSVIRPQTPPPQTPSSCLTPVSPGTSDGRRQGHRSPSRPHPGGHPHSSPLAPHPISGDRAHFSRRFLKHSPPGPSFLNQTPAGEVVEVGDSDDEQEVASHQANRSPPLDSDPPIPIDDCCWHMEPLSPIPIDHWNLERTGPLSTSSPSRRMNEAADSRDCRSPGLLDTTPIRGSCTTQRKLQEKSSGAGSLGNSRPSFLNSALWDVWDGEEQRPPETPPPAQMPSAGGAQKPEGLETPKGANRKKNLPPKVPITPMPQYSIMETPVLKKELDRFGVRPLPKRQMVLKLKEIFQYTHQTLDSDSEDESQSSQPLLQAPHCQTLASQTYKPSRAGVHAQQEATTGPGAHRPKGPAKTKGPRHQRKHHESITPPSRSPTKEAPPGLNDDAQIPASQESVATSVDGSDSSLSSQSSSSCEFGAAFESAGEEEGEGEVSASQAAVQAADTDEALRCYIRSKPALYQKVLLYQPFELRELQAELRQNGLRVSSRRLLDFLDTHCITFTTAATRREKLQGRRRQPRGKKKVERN
Chain of UniProt O75818 (O75818 whole entry, looked up): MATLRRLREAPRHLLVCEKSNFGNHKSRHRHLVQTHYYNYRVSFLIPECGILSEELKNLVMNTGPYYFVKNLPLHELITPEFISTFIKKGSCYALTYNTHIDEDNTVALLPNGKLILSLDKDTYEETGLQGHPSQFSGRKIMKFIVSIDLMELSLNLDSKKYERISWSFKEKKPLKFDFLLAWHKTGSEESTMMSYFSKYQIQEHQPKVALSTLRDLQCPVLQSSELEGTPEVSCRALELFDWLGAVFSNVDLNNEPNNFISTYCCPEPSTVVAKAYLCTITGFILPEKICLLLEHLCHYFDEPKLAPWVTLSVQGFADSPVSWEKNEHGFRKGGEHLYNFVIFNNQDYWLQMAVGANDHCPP
Chain of UniProt Q07617 (Q07617 whole entry, looked up): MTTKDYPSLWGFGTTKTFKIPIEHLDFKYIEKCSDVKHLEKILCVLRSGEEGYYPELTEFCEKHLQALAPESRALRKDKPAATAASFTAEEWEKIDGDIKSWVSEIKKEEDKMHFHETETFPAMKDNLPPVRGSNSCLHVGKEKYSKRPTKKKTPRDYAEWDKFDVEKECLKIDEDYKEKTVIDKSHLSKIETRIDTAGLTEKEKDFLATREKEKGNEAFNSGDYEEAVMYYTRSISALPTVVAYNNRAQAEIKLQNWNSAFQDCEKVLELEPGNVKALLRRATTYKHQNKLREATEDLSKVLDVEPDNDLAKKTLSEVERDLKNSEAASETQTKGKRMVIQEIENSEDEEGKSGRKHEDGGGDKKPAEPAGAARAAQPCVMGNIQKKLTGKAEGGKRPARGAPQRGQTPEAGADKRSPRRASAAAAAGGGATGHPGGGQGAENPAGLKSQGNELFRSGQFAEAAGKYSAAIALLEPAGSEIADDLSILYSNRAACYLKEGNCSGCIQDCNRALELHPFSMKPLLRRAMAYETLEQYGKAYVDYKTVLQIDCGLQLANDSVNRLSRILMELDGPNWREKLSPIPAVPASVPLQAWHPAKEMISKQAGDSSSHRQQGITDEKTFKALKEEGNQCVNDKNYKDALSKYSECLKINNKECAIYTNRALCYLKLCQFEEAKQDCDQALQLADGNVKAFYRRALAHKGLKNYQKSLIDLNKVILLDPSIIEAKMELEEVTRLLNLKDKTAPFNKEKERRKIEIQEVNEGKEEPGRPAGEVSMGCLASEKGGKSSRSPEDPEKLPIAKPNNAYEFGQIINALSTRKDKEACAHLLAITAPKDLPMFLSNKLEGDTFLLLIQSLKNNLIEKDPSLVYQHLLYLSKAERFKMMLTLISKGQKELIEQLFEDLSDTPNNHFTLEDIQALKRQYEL
Chain of UniProt O43159 (O43159 whole entry, looked up): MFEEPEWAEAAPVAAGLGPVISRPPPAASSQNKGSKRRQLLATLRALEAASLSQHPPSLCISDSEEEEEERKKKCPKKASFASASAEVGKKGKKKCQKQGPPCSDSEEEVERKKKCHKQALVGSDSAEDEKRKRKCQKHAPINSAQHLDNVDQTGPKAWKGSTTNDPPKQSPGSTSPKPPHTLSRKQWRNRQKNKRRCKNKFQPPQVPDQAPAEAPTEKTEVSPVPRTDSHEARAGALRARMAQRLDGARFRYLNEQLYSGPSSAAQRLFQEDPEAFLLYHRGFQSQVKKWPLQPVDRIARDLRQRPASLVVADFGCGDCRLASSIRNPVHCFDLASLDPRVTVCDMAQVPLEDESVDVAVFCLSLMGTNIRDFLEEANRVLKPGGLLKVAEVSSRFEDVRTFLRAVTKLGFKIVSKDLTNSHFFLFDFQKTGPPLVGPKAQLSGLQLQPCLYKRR
Chain of UniProt P08047 (P08047 whole entry, looked up): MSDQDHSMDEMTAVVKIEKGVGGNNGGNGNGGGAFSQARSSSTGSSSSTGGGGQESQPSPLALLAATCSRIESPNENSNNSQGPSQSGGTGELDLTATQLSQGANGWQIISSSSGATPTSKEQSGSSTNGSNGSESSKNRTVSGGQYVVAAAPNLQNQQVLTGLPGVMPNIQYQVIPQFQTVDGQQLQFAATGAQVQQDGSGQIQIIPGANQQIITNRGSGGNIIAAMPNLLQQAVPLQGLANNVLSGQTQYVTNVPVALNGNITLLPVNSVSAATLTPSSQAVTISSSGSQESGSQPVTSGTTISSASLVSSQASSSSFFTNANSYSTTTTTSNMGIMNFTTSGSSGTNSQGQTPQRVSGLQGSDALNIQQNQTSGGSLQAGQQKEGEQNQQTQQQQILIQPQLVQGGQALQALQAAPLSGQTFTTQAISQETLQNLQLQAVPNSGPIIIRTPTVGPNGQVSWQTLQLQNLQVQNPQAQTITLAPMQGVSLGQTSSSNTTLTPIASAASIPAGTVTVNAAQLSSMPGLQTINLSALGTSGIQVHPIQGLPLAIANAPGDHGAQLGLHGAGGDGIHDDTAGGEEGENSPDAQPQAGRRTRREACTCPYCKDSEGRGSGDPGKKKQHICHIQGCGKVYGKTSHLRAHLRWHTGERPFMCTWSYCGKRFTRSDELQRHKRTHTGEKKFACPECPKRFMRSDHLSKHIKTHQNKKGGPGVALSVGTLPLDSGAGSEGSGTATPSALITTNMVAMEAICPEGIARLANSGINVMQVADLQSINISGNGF
Chain of UniProt P05109 (P05109 whole entry): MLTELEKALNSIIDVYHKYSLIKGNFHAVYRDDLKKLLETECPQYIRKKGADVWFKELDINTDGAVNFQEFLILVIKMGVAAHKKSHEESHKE

Take “SLC15A4_Q8N697_269_ILTYSCCSQK (UniProt Q8N697)”: the “probe-labelled cysteine peptide fold change” value was -0.00859 (10 µM) and -0.114 (50 µM).
For “RPS5_P46782_155_VNQAIWLLCTGAR (UniProt P46782)”, in that order: 0.00589 and 0.118.
For “SNRPC_P09234_25_KTHCSGR (UniProt P09234)”, in that order: -0.332 and -0.766.
Taken in the same sequence, the figures for “SEC61A1_P61619_13_FLEVIKPFCVILPEIQKPERK (UniProt P61619)” were -0.291 and -0.191.
As for “SAMD4B_Q5PRF9_20_GWNECEQTVALLSLLK<|>SAMD4A_Q9UPU9_20_GWNECEQTVALLSLLK (UniProt Q9UPU9+Q5PRF9)”, the “probe-labelled cysteine peptide fold change” value is, setting by setting: (10 µM) -0.204; (50 µM) 0.121.
For “SIAE_Q9HAT2_367_MPNTFMAVAMDLCDRDSPFGSIHPR (UniProt Q9HAT2)”, in that order: -0.176 and -0.565.
In the case of “SEC62_Q99442_55_AVDCLLDSK (UniProt Q99442)”, the “probe-labelled cysteine peptide fold change” value (10 µM) is -0.122 and the “probe-labelled cysteine peptide fold change” value (50 µM) is -0.249.
For “SLC25A5_P05141_257_KGTDIMYTGTLDCWR (UniProt P05141)”, the “probe-labelled cysteine peptide fold change” value (10 µM) was -0.0817 and the “probe-labelled cysteine peptide fold change” value (50 µM) was -0.062.
For “SCP2_P22307_115_QLIQGGVAECVLALGFEK (UniProt P22307)”, the “probe-labelled cysteine peptide fold change” value reads like this: (10 µM) -2.21; (50 µM) -2.14.
For “SPTLC2_O15270_99_CHHATER (UniProt O15270)”, in that order: 0.261 and 0.971.
For “SMARCA2_P51531_1016_ICNHPYMFQHIEESFAEHLGYSNGVINGAELYR (UniProt P51531)”, in that order: -0.0517 and -0.116.
For “SON_P18583_2070_ANAAAMCAK (UniProt P18583)”, in that order: 0.0129 and -0.103.
“RRP8_O43159_451_AQLSGLQLQPCLYK (UniProt O43159)”: the “probe-labelled cysteine peptide fold change” value runs as follows: (10 µM) 0.0693; (50 µM) -0.167.
For “RTN3_O95197-3_46_SCSSSCAVHDLIFWR (UniProt O95197)”, in that order: -0.00795 and -0.919.
For “SMN2_Q16637_60_NGDICETSGKPK (UniProt Q16637)”, in that order: -0.146 and -0.16.
For “SPAG1_Q07617_825_EACAHLLAITAPK (UniProt Q07617)”, in that order: -0.0823 and -0.0988.
Regarding “SCAPER_Q9BY12_336_DSLHSCDHPLAEK (UniProt Q9BY12)”, the “probe-labelled cysteine peptide fold change” value was -0.0351 (10 µM) and -0.308 (50 µM).
For “RUVBL1_Q9Y265_94_VPFCPMVGSEVYSTEIK (UniProt Q9Y265)”, in that order: 0.0537 and -0.0791.
With “SNX5_Q9Y5X3_250_NVADDYIHTAACLHSLALEEPTVIKK (UniProt Q9Y5X3)”, the “probe-labelled cysteine peptide fold change” value is, setting by setting: (10 µM) -0.0814; (50 µM) -0.118.
For the target “RSBN1_Q5VWQ0_282_EVQTVCAGLTR (UniProt Q5VWQ0)”, the “probe-labelled cysteine peptide fold change” value is, setting by setting: (10 µM) 0.00457; (50 µM) -0.119.
On to “SLC25A10_Q9UBX3_69_TDGILALYSGLSASLCR (UniProt Q9UBX3)”, for which the “probe-labelled cysteine peptide fold change” value (10 µM) was 0.0966 and the “probe-labelled cysteine peptide fold change” value (50 µM) stood at 0.615.
Turning to “SNRPC_P09234_6_FYCDYCDTYLTHDSPSVR (UniProt P09234)”, the “probe-labelled cysteine peptide fold change” value is, setting by setting: (10 µM) -0.122; (50 µM) -0.874.
Taken in the same sequence, the figures for “SLX4_Q8IY92_786_FGVSELVHLCEQVPIATDSEGKPWEEK (UniProt Q8IY92)” were 0.00222 and 0.116.
For “SASS6_Q6UVJ0_94_FIDLLQQCTQEHAK (UniProt Q6UVJ0)”, in that order: 0.0471 and 0.0533.
Taken in the same sequence, the figures for “SEPT9_Q9UHD8_531_WGTIEVENTTHCEFAYLR (UniProt Q9UHD8)” were 0.0123 and -0.0856.
In the case of “SCAF11_Q99590_553_TDVCTVHLPNDFPTCLTSESK (UniProt Q99590)”, the “probe-labelled cysteine peptide fold change” value was 0.0519 (10 µM) and -0.221 (50 µM).
For “RPS28_P62857_27_TGSQGQCTQVRVEFMDDTSR (UniProt P62857)”, the “probe-labelled cysteine peptide fold change” value (10 µM) is -0.718 and the “probe-labelled cysteine peptide fold change” value (50 µM) is -0.281.
As for “SMAD4_Q13485_127_CDSVCVNPYHYER (UniProt Q13485)”, the “probe-labelled cysteine peptide fold change” value stood at 0.000739 (10 µM) and 0.0905 (50 µM).
For “S100A8_P05109_42_LLETECPQYIR (UniProt P05109)”, in that order: -0.0697 and -0.229.
Taken in the same sequence, the figures for “SLC4A1AP_Q9BWU0_399_EGEELEYEFDEQGHSTWLCR (UniProt Q9BWU0)” were -0.0527 and 0.0332.
Taken in the same sequence, the figures for “SRP68_Q9UHB9_173_LCESNR (UniProt Q9UHB9)” were 0.14 and 0.559.
Consider “SP1_P08047_633_KQHICHIQGCGK (UniProt P08047)”, for which the “probe-labelled cysteine peptide fold change” value by setting is: (10 µM) -0.185; (50 µM) -0.216.
For “SNTB1_Q13884_515_DGEIQLDLHSCPKPIVFIIHSFLSAK (UniProt Q13884)”, in that order: -0.207 and 0.302.
For “SERPINF2_P08697_152_LCQDLGPGAFR (UniProt P08697)”, in that order: 0.591 and 0.7.
Consider “RPP40_O75818_49_VSFLIPECGILSEELK (UniProt O75818)”, for which the “probe-labelled cysteine peptide fold change” value is, setting by setting: (10 µM) 0.101; (50 µM) 0.161.
For “SMARCB1_Q12824_147_NSQWVPTLPNSSHHLDAVPCSTTINR (UniProt Q12824)”, in that order: -0.0549 and -0.612.
Taken in the same sequence, the figures for “SMS_P52788_256_TCGDVLDNLKGDCYQVLIEDCIPVLKR (UniProt P52788)” were -0.302 and -0.139.
For “RRAGB_Q5VZM2_185_IFCLVHK (UniProt Q5VZM2)”, in that order: 0.162 and 0.183.
Turning to “SLU7_O95391_445_CCHSFFK (UniProt O95391)”, the “probe-labelled cysteine peptide fold change” value reads like this: (10 µM) 0.132; (50 µM) 0.191.
Regarding “RSL1D1_O76021_96_SDSEDICLFTK (UniProt O76021)”, the “probe-labelled cysteine peptide fold change” value is, setting by setting: (10 µM) -0.0174; (50 µM) -0.141.
In the case of “SNRNP200_O75643_576_RLATYGITVAELTGDHQLCK (UniProt O75643)”, the “probe-labelled cysteine peptide fold change” value (10 µM) is -0.0593 and the “probe-labelled cysteine peptide fold change” value (50 µM) came to 0.102.
